Screening data deposited in PubChem by The Scripps Research Institute Molecular Screening Center.
hgDAF12 agonist – activates the H. glycines DAF-12 receptor ligand-binding domain; HEK293 GAL4-hgDAF12 UAS-luciferase reporter, agonist luminescence; normalized to butyrate control; activation, % at 6.8 µM; 370,000 compounds, 1.8% hits;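 active = activation above a cutoff set at the mean of all screened compounds plus 3 SD, cut at about 10% in these data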
ssDAF12 agonist – S. stercoralis DAF-12 activation, primary screen | activation, % at 6.8 µM | 370,000 compounds, 1% hits | HEK293 ssDAF-12/GRIP1 lit1-tk-luc reporter, luminescence; % of 3 µM dafachronic acid response;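 active = activation above the mean over all tested compounds plus 3 SD, cut at about 0.9% in these data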
DAX1 inh-1 – inhibits human nuclear receptor DAX1; P51843; HEK293 Gal4-DAX1 luciferase reporter, luminescence; inhibition, % at 6.75 µM; 340,000 compounds, 0.99% hits; AID 504766;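 active = inhibition above the mean over all tested compounds plus 3 SD, cut at about 4.2% in these data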;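 note: inhibition shows as a rise in luminescence from relieved DAX1 repression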
DAX1 inh-2 – blocks DAX1 repression of SF-1 activated StAR promoter. HEK293T StAR-luciferase reporter, SF-1/DAX-1 repression relief. inhibition, % at 6.8 µM. 370,000 compounds, 1.1% hits. AID 652010;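 active = inhibition above the mean over all tested compounds plus 3 SD, cut at about 3.6% in these data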;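 note: higher inhibition means more luminescence from relief of DAX-1 repression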
hcDAF-12 act – activates DAF-12 receptor from parasite H. contortus | activation, % at 6.8 µM | HEK293 hcDAF-12 lit1-tk-luc reporter, luminescence; 0% DMSO, 100% Δ7-dafachronic acid | 370,000 compounds, 1.4% hits;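 active = activation above the mean of all tested compounds plus 3 SD, cut at about 5.5% in these data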
GAA850 FXN act – frataxin GAA850 promoter activation | 360,000 compounds, 0.56% hits | AID 540364 | activation, % at 6 µM | HEK293 lucGAA850 FXN promoter luciferase reporter, 24 h; percent of 10 µM SAHA response;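 active = activation above the average of all compounds screened plus 3 SD, cutoff fixed separately per campaign, cut at about 7.5% in these data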
DAX1 conf – confirmation of human DAX1 (NR0B1) inhibitors. 2,400 compounds, 87% hits. HEK293T StAR-promoter luciferase reporter, SF-1/DAX-1 repression. inhibition, % at 6.8 µM. AID 652134. shares compounds with DAX1 inh-2;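 active = inhibition above the average of every tested compound plus 3 SD, cut at about 3.8% in these data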;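 note: active compounds raise luminescence by relieving repression of the StAR reporter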
SF1 mutant ctr – nonselective inhibitor or artifact in SF-1 mutant DAX1 counter-screen | shares compounds with DAX1 inh-2 | HEK293 StAR-luciferase, SF-1 AF2 mutant, luminescence | inhibition, % at 6.8 µM | 2,400 compounds, 78% hits | AID 652136;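 active = inhibition above the mean of all tested compounds plus 3 SD, cut at about 3% in these data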
LXRb hcDAF ctr – counter-screen for hcDAF-12 agonists: agonists of human LXR-beta. AID 743027. activation, % at 6.8 µM. shares compounds with hcDAF-12 act. 3,400 tested, under 10 active. HEK293 Gal4-LXR tk-luc reporter, luminescence, 24 h; normalized: DMSO 0%, positive control 100%;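 active = mean percent activation of the reporter above a cutoff set as the average over tested compounds plus their standard deviation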
Target sequence (P55055 whole entry, looked up, the tested form may be a part): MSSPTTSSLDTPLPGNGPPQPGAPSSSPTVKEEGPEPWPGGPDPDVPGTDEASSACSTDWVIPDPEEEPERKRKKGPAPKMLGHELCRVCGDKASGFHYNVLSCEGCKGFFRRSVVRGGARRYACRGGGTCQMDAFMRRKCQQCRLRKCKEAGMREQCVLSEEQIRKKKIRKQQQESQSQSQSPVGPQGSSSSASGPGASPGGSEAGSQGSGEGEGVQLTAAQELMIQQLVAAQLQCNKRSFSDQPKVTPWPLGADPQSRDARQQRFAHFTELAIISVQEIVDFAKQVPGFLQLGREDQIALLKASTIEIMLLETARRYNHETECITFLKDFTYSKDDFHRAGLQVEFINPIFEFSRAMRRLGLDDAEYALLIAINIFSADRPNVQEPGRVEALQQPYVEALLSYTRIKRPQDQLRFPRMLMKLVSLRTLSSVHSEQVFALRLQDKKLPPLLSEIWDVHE
hcDAF12 conf – confirmation of H. contortus DAF-12 agonists; shares compounds with hcDAF-12 act; HEK293 hcDAF-12 lit1-tk-luc reporter, luminescence; % of Δ7-dafachronic acid response; activation, % at 6.8 µM; 3,400 compounds, 61% hits;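 active = mean activation across triplicate tests above the threshold derived from the earlier primary screen, cut at about 5.5% in these data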
hgDAF12 ag – hgDAF-12 agonism, confirmation assay. shares compounds with hgDAF12 agonist. activation, % at 6.8 µM. AID 743050. 3,300 compounds, 80% hits. HEK293 GAL4-hgDAF12 luciferase reporter, agonist mode; percent of butyrate response;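 active = mean activation over triplicate wells above the hit cutoff derived from the earlier primary screen, cut at about 11% in these data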
LXR ag 2 – counter-screen for DAF-12 agonists: agonists of human LXR-beta; shares compounds with hgDAF12 agonist; AID 743051; activation, % at 6.8 µM; HEK293 Gal4-LXR luciferase reporter, 24 h; 3,300 tested, under 10 active;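 active = mean activation of the triplicate above a set limit carried over from the primary screen, none filed active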
A number is an active result. Compounds with a hit are over-represented: about 4.5% of the library has one in this group of screens.

Results for COc1ccccc1NC(=O)CSc1nnc(-c2ccc(C)cc2)o1 ?
hgDAF12 agonist: 13.8; ssDAF12 agonist: inactive; DAX1 inh-1: inactive; DAX1 inh-2: 6.3; hcDAF-12 act: inactive; GAA850 FXN act: inactive; DAX1 conf: 14.6; SF1 mutant ctr: 8.3; hgDAF12 ag: 17.5; LXR ag 2: inactive

Results for Cn1cccc1C(=O)N1CCN(S(=O)(=O)c2ccc(Cl)s2)CC1 ?
hgDAF12 agonist: inactive; ssDAF12 agonist: inactive; DAX1 inh-2: inactive; hcDAF-12 act: inactive

How did COCCNC(=O)C1CCCN(C(=O)c2ccc3ccccc3n2)CC1 (configuration not stated) do in these assays?
hgDAF12 agonist: inactive; ssDAF12 agonist: inactive; DAX1 inh-2: inactive; hcDAF-12 act: inactive; GAA850 FXN act: inactive

What do the screens show for `COc1ccc2oc(C(=O)NC3CCCCC3)c(C)c2c1`?
hgDAF12 agonist: 16; ssDAF12 agonist: inactive; DAX1 inh-1: inactive; DAX1 inh-2: 6.2; hcDAF-12 act: 5.8; GAA850 FXN act: inactive; DAX1 conf: 7.0; SF1 mutant ctr: 5.9; hgDAF12 ag: 14; LXR ag 2: inactive

How did S=C(Nc1cccc(Cl)c1)OCCN1CCCC12CCC(c1ccccc1)CC2 (configuration not stated) do in these assays?
hgDAF12 agonist: inactive; ssDAF12 agonist: inactive; hcDAF-12 act: inactive

Results for CCOC(=O)c1nn(-c2ccc(F)cc2)cc1O ?
hgDAF12 agonist: inactive; ssDAF12 agonist: inactive; DAX1 inh-1: inactive; DAX1 inh-2: inactive; hcDAF-12 act: inactive; GAA850 FXN act: inactive

What do the screens show for `Cc1ccc(NC(=S)c2ccc(N(C)C)cc2)cc1`?
hgDAF12 agonist: 14; ssDAF12 agonist: inactive; DAX1 inh-1: inactive; DAX1 inh-2: 5.6; hcDAF-12 act: inactive; GAA850 FXN act: inactive; DAX1 conf: 13; SF1 mutant ctr: 7.8; hgDAF12 ag: 17; LXR ag 2: inactive

What do the screens show for `Cc1cc([N+](=O)[O-])ccc1NC(=O)c1csc(C)c1C`?
hgDAF12 agonist: 19; ssDAF12 agonist: inactive; DAX1 inh-1: inactive; DAX1 inh-2: 5.5; hcDAF-12 act: inactive; GAA850 FXN act: inactive; DAX1 conf: 4.5; SF1 mutant ctr: 2.9; hgDAF12 ag: 19; LXR ag 2: inactive

How did Cc1ccc(Nc2nnc(-c3ccc4c(c3)OCO4)o2)c(C)c1 do in these assays?
hgDAF12 agonist: inactive; ssDAF12 agonist: inactive; DAX1 inh-1: inactive; DAX1 inh-2: inactive; hcDAF-12 act: inactive; GAA850 FXN act: inactive

What do the screens show for `COc1ccc(NC(=O)c2noc3c2CCCCC3)cc1`?
hgDAF12 agonist: 20; ssDAF12 agonist: inactive; DAX1 inh-1: inactive; DAX1 inh-2: 4.5; hcDAF-12 act: 5.7; GAA850 FXN act: inactive; DAX1 conf: 12; SF1 mutant ctr: 5.5; hgDAF12 ag: 18; LXR ag 2: inactive
